# Screening results as filed in PubChem BioAssay.
# Rows were chosen to be rich in hits. Some 2.4% of all compounds tested hit in one or more screens of this group.
# CHT PAM: CHT positive allosteric modulators, primary screen, cell-based, membrane potential dye, choline EC20. High affinity choline transporter 1 (Homo sapiens), Q9GZV3. CHT-expressing cells; stronger effect = higher value; LV-AA mutant CHT in HEK293 cells. B-score at 10 µM. 310,000 tested, 0.49% active. AID 488977, 2010;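 active = initial fluorescence not abnormally high and integrated response B-score, plate-corrected, over 3 SD above library mean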
# TMEM16A act: TMEM16A chloride channel activators or potentiators, primary screen, cell-based, HTS; Anoctamin-1 (Mus musculus), Q8BHY3; B-score at 10 µM; HEK293 TMEM16A/YFP-H148Q/I152L, iodide quench fluorescence; stronger effect = lower value; 340,000 tested, 0.3% active; AID 623877, 2012;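 active = fluorescence-ratio B-score plate-corrected deviation score at least 3 library SD below zero, with starting fluorescence score within 5 deviations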;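 note: channel opened by trigger with iodide after compound preincubation; score built on the fluorescence ratio of max minus min over baseline; more negative score means more quench and so TMEM16A activation or potentiation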
# TMEM16A inh: TMEM16A chloride channel inhibitors, primary screen, cell-based, HTS; HEK293 TMEM16A/YFP iodide influx fluorescence, ionomycin; normalized B-score (activity score, 25-100; higher = stronger inhibition) at 10 µM; 310,000 tested, 1.2% active; AID 588511, 2011;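 active = ratio plate-corrected score three or more library SD toward inhibition, starting fluorescence score within five deviations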;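 note: score derived from kinetic fluorescence span divided by baseline fluorescence per well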
# CHT inh: inhibitors of human choline transporter CHT | CHT-expressing cells, membrane potential dye, choline response; stronger effect = lower value | B-score at 10 µM | 310,000 tested, 0.86% active;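 active = B-score over 3 SD under the library average, and starting fluorescence ratio not unusually high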;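 note: choline stimulus applied at its EC90 after an EC20 pre-addition; B-score computed on integrated fluorescence ratio after choline addition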
# CHT block conf: CHT inhibitors, confirmation, cell-based, membrane potential dye, duplicate. CHT-expressing cells, choline membrane potential dye; LV-to-AA substituted CHT, HEK293 cells. CHT activity remaining % of control (stronger effect = lower value), % at 10 µM. 2,400 tested, 70% active. shares compounds with CHT inh;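 active = choline transporter activity left, mean of duplicates at 10 µM, below buffer-only control mean minus 3 SD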;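 note: depolarization triggered by choline at its EC90 following an EC20 pre-addition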
# HEK293 CHT ctr: membrane potential effects in parental HEK293, counter-screen for CHT inhibitor project, cell-based, membrane potential dye; shares compounds with CHT inh; choline response; active = decrease or increase beyond buffer ±3SD; membrane potential ratio readout (active if shifted either direction beyond buffer ±3SD; no single direction) at 10 µM; 2,400 tested, 4% active; AID 493222, 2011;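 note: parental cells lack the transporter so any hit is non-specific; ratio is peak minus trough fluorescence over baseline after EC90 choline challenge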
# A number is an active result; 0 = inactive; - = not tested or not shown.
SMILES,CHT PAM,TMEM16A act,TMEM16A inh,CHT inh,CHT block conf,HEK293 CHT ctr
C=CCNC(=O)/C(=C\c1ccc(Br)cc1)NC(=O)c1ccccc1OC,0,0,0,0,-,-
COc1ccc(NC(=O)C2CCN(S(=O)(=O)c3cccc4nonc34)CC2)c(OC)c1,0,0,0,0,-,-
O=C(CCC1CCCN(c2ncccn2)C1)NCc1ccc(F)c(F)c1 (stereo not given),0,0,0,-5.8,64%,0
O=C(Nc1ccc(-c2nc3c(ccc4ccccc43)o2)cc1)c1ccco1,0,0,0,0,-,-
CCCn1ccnc1SCC(=O)Nc1c(C)n(C)n(-c2ccccc2)c1=O,-,0,-,-,-,-
CC/C(=C/c1sc2ccc(C)cc2[n+]1CCO)SC,0,0,0,0,-,-
CCCCn1c(N)c(N(CCC(C)C)C(=O)c2cccc(-n3cnnn3)c2)c(=O)[nH]c1=O,0,0,0,0,-,-
CCOCCCNC(=S)Nc1cc(C)cc(C)c1,0,0,0,0,-,-
CCOC(=O)c1c(NC(=O)/C=C\C(=O)O)sc(C)c1-c1ccccc1,0,0,0,0,-,-
COc1ccc(Cc2noc(CN(C)CC(O)c3ccccc3)n2)cc1OC (stereo not given),0,0,0,-5.7,0,0
CCOC(=O)C(C)Sc1nnc(NC(=O)c2cccc([N+](=O)[O-])c2C)s1 (stereo not given),0,0,0,-5.2,52%,0
O=C(NNC(=S)NC(=O)c1cccc([N+](=O)[O-])c1)c1ccc(O)cc1,0,0,0,0,-,-
CC12CCC(C(=O)NNc3ccc([N+](=O)[O-])cc3)(OC1=O)C2(C)C (stereo not given),0,0,0,-10.1,0,0
CSc1cnc2c(=O)n(C)c(=O)[nH]c2n1,0,0,0,0,-,-
CC(OC(=O)CCN1C(=O)c2cccc([N+](=O)[O-])c2C1=O)C(=O)Nc1cc(Cl)cc(Cl)c1 (stereo not given),0,0,0,-6.6,60%,0
Cc1oc(S(=O)(=O)N(C)C)cc1C(=O)Nc1ccc(Cl)cc1,0,0,0,0,-,-
Cc1c(C)n(O)c2ccc3nonc3c12,0,0,0,-6.8,6.2%,0
COc1ccccc1CCNC(=O)c1ccc(OC)c(OC2CCN(C(C)C)CC2)c1,0,0,0,-12,8.6%,0
CC(C)(C)S(=O)(=O)/C(C#N)=N/Nc1ccc(C#N)cc1,0,0,0,0,55%,0
CCCCCn1c(=O)[nH]c2cc(C(=O)NCCN3CCC(C)CC3)ccc2c1=O,0,0,0,-6.1,0,0
CN1CCN(c2ccc([N+](=O)[O-])cc2C(=O)c2ccc(Cl)cc2)CC1,0,0,0,-5,68%,0
CCN(CC)S(=O)(=O)c1ccc(C)c(NC(=O)CNc2cccc(S(=O)(=O)N3CCCC3)c2)c1,0,0,0,0,-,-
NC(=O)CC[C@@H]1NC(=O)[C@@H]2CCCN2C(=O)c2cc([N+](=O)[O-])cc(I)c2NCCC[C@@H](C(N)=O)NC1=O,0,-,0,0,-,-
COc1cc(OC)cc(-c2nc3ccccc3c(=O)n2OC(=O)c2ccccc2C)c1,0,0,0,0,-,-
OC(CNCC#Cc1ccccc1)c1ccccc1 (stereo not given),0,0,0,-6.8,52%,0
SMILES,CHT PAM,TMEM16A act,TMEM16A inh,CHT inh,CHT block conf,HEK293 CHT ctr
CCCCNS(=O)(=O)c1ccc(NC(=O)Cc2ccccc2[N+](=O)[O-])cc1,0,0,0,-6,43%,0
COc1cccc(C(=O)NNS(=O)(=O)c2ccc(C)cc2)c1,0,0,0,0,-,-
O=C(O)C1CCCN(S(=O)(=O)c2ccc3c(c2)OCCO3)C1 (stereo not given),0,0,0,0,-,-
O/N=C/c1ccnc(SCc2ccccc2)n1,0,0,0,-5.1,59%,0
CC(=O)N=c1c(C#N)cc2c(=O)n3ccccc3nc2n1CCCOC(C)C,0,0,0,0,-,-
O=C(CCNS(=O)(=O)c1cccc2nsnc12)NCc1ccc(F)cc1,0,0,0,0,-,-
O=C1C(=O)N(CCN2CCOCC2)C(c2cccnc2)/C1=C(/O)c1ccc(Cl)cc1 (stereo not given),0,0,0,-9.5,0,0
C/C(CC(=O)NCCc1ccccc1)=N\NC(=O)COc1ccc(Br)cc1,0,0,0,0,-,-
Cc1nc(N)sc1-c1csc(Nc2cccc(O)c2)n1,0,0,0,0,-,-
CC1=C(C(=O)Nc2cc(C(=O)NCCCOC(C)C)ccc2C)SCCO1,0,0,0,0,-,-
C/C(=N/NS(=O)(=O)c1ccc(Cl)cc1)c1cccc(O)c1,0,0,0,0,-,-
CCOc1ccc(Br)cc1S(=O)(=O)N1CCC(C(N)=O)CC1,0,0,0,0,-,-
COc1cccc(C(=O)CC(C(=O)O)c2ccc(Cl)cc2)c1 (stereo not given),0,0,0,0,-,-
CCOC(=O)c1c(NC(=O)CCN2C(=O)c3cccc([N+](=O)[O-])c3C2=O)sc(C(=O)OC(C)C)c1C,0,0,0,-7.5,70%,0
O=C(NC1CCCCC1)c1ccc(S(=O)(=O)NCc2ccco2)cc1,0,0,0,-5.5,0,0
O=C(CSc1ccsc1[N+](=O)[O-])NCc1ccco1,0,0,0,0,-,-
O=C(CSc1nccn1-c1ccc(F)cc1)NCc1ccc2c(c1)OCO2,0,0,0,0,-,-
CCOc1ccc(Cl)cc1S(=O)(=O)N1CCCC1,0,0,0,0,-,-
O=C(NNC(=S)Nc1ccc(Cl)cc1Cl)c1ccc(N2CCOCC2)c([N+](=O)[O-])c1,0,0,0,-5.5,35%,0
O=C(NN1C(=O)/C(=C/c2cccc(O)c2)SC1=S)c1ccccc1O,0,0,0,-5.2,68%,0
O=C(O)/C(=C\c1ccc(-c2ccccc2[N+](=O)[O-])o1)c1ccccc1,0,0,0,-5.6,0,0
CC1CCCC(NC(=O)CCNC(=O)c2ccc(Br)cc2)C1C (stereo not given),0,0,0,-5.1,0,0
CSc1ccc(CCNC(=O)CCc2nnc3ccc(N4CCCC4)nn23)cc1,0,0,0,-5.3,0,0
COc1ccc(C(=O)C2CCCN(Cc3ccc(Sc4nncn4C)o3)C2)cc1F (stereo not given),0,0,0,0,-,-
COc1ccccc1/C=C/C=N/NC(=O)c1cc(-c2ccc(C)o2)[nH]n1,0,0,0,-17,0,0
Cc1ccc(OCCCN2CCOCC2)c([N+](=O)[O-])c1,0,0,0,-6.1,0,0
